Screens deposited in PubChem BioAssay by several laboratories.
Only some compounds are listed: those with a hit (about 3% of all), similar ones and a draw of the others.
BioA inh: M. tuberculosis BioA enzyme inhibitors, primary screen, biochemical, plate reader, single point, HTS; 360,000 compounds, 0.096% hits; purified M. tuberculosis BioA enzyme; 7,8-diaminopelargonic acid synthase BioA (Mycobacterium tuberculosis); inhibition, % at 9.99 µM; in the data active means inhibition above about 40%; inconclusive means no clear call, values can overlap the other calls
Mtb FBA inh: Mtb FBA enzyme inhibitors, primary screen, biochemical, fluorescence, strain H37Rv; inhibition, % at 1 µM; AID 588726, 2011; purified M. tuberculosis FBA, fluorescence read-out; 360,000 compounds, 2.3% hits; Fructose-bisphosphate aldolase (Mycobacterium tuberculosis (strain ATCC 25618 / H37Rv)), …; in the data active means inhibition above about 27%;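 further: 0% = vehicle and 100% = reference inhibitor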
Target sequence (P9WQA3 whole entry, looked up): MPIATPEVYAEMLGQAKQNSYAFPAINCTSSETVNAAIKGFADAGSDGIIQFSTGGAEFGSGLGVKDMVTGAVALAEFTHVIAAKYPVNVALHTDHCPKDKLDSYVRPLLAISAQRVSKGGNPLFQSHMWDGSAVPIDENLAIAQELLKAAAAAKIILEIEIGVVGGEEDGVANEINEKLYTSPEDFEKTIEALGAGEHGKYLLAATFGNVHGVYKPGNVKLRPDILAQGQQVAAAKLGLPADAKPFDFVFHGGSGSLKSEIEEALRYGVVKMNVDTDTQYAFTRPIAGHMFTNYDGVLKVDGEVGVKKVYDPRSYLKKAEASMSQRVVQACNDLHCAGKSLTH
Rv3671c inh: Rv3671c serine protease inhibitors, primary screen, biochemical, fluorescence polarization, M. tuberculosis H37Rv | AID 2606, 2010 | inhibition, % at 5.96 µM | 320,000 compounds, 0.048% hits | P9WHR9; in the data active means inhibition above about 38%;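 further: extracellular domain of Rv3671c used as enzyme; 0% = enzyme with DMSO and 100% = no enzyme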
GDH-TPI counter: GDH-TPI coupling enzyme inhibitors, primary screen, artefact control for M. tuberculosis FBA inhibitor project, biochemical, absorbance, full deck | GDH-TPI coupled enzyme counterscreen, NADH absorbance | inhibition, % at 4.8 µM | 360,000 compounds, 1.2% hits | AID 588335, 2011; in the data active means inhibition above about 30%;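 further: 0% = DMSO wells and 100% = wells lacking the enzyme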
FadD28 FP inh: inhibitors of FadD28 bisubstrate probe binding, primary screen, biochemical, fluorescence polarization, single point | AID 588549, 2011 | inhibition, % at 12.5 µM | 360,000 compounds, 0.22% hits | Mycobacterium tuberculosis FadD28 fatty-acid-AMP ligase; in the data active means inhibition above about 8.5%, passing the limit was not always enough; inconclusive means no clear call, values can overlap the other calls
An asterisk follows results filed as active.

What do the screens show for `CCCC(=O)Nc1ccc2oc(-c3ccc(OC)c(Br)c3)nc2c1`?
BioA inh: -1; Mtb FBA inh: 125*; Rv3671c inh: -10; GDH-TPI counter: 16; FadD28 FP inh: -2

What do the screens show for `O=C(NCc1cccs1)c1ccccc1`?
BioA inh: 0; Mtb FBA inh: 2; Rv3671c inh: 0; GDH-TPI counter: 0; FadD28 FP inh: -2

What do the screens show for `CN(C)C(=O)C[C@H]1C[C@H]2c3cc(NC(=O)c4cccnc4)ccc3O[C@H]2[C@H](CO)O1`?
BioA inh: 19

How did Cc1ccc(C2=N/C(=C\N3CCCCC3)C(=O)O2)cc1 do in these assays?
BioA inh: -1; Mtb FBA inh: -2; Rv3671c inh: 4; GDH-TPI counter: 62*; FadD28 FP inh: -1

Results for COc1ccc(C2CC(=O)C3=C(C2)Nc2ccccc2N(C(=O)CCC(=O)O)C3c2ccc(F)cc2)cc1 (stereo unspecified) ?
BioA inh: 0; Mtb FBA inh: 19; Rv3671c inh: -7; GDH-TPI counter: 50*; FadD28 FP inh: -1

How did COc1ccccc1/C=C/C=N/NC(=O)CCn1cnc2ccccc21 do in these assays?
BioA inh: 0; Mtb FBA inh: 0; Rv3671c inh: 4; GDH-TPI counter: 33*; FadD28 FP inh: -5

What do the screens show for `CCS(=O)(=O)Nc1ccc2c(c1)C(=O)N(C)[C@H]1CC[C@@H](CC(=O)OC)O[C@H]1CO2`?
BioA inh: -4

How did C[C@H](CO)N1C[C@H](C)[C@@H](CN(C)C(=O)NC2CCCC2)Oc2cc(-c3cncnc3)ccc2S1(=O)=O do in these assays?
BioA inh: 5

Results for C[C@H](CO)N1C[C@H](C)[C@H](CN(C)Cc2ccc(C(=O)O)cc2)OCCCC[C@H](C)Oc2ccc(NC(=O)Cc3ccccc3)cc2C1=O ?
BioA inh: 16

What do the screens show for `O=C(/C=C/c1cccc(Br)c1)c1ccc2c(c1)OCO2`?
BioA inh: 0; Mtb FBA inh: 2; Rv3671c inh: -7; GDH-TPI counter: 9; FadD28 FP inh: 1

How did O=C(NNC(=O)c1ccccc1O)c1ccc(Br)cc1 do in these assays?
BioA inh: 1; Mtb FBA inh: 1; Rv3671c inh: 7; GDH-TPI counter: -1; FadD28 FP inh: 0

How did O=C(c1cccc(F)c1)N1C[C@@H]2[C@H](c3ccccc31)[C@@H](CO)N2C(=O)c1ccccn1 do in these assays?
BioA inh: -1

How did CCSc1nc2sc3c(c2c(=O)n1-c1ccccc1)CCN(C)C3 do in these assays?
BioA inh: 3; Mtb FBA inh: 3; Rv3671c inh: -5; GDH-TPI counter: 30; FadD28 FP inh: -5

What do the screens show for `COc1cc(/C=C/C(=O)OCC(=O)N2CCc3ccccc3C2)ccc1O`?
BioA inh: 0; Mtb FBA inh: 3; Rv3671c inh: 0; GDH-TPI counter: 57*; FadD28 FP inh: 1

How did Cc1oc2c(C)c3oc(=O)c(CCC(=O)N4C[C@H]5C[C@@H](C4)c4cccc(=O)n4C5)c(C)c3cc2c1C do in these assays?
BioA inh: 1; Mtb FBA inh: 4; Rv3671c inh: 1; GDH-TPI counter: 6; FadD28 FP inh: -9

How did Cc1cccc(NC(=O)CN2C(=O)S/C(=C\c3ccc(O)c([N+](=O)[O-])c3)C2=O)c1 do in these assays?
Mtb FBA inh: -6; Rv3671c inh: -9; GDH-TPI counter: -2; FadD28 FP inh: 85*

How did COC(=O)c1sc(NC(=S)NNC(=O)c2c(Br)c(C)nn2C)c(C(=O)OC)c1C do in these assays?
BioA inh: 3; Mtb FBA inh: -1; Rv3671c inh: 9; GDH-TPI counter: 53*; FadD28 FP inh: 20*

How did Cc1noc(C)c1NC(=O)N(C)C[C@H]1Oc2ccc(NC(=O)Nc3ccccc3)cc2C(=O)N([C@@H](C)CO)C[C@@H]1C do in these assays?
BioA inh: 0

How did C[C@H]1CN([C@@H](C)CO)C(=O)c2cc(NS(=O)(=O)c3ccc(Cl)cc3)ccc2O[C@@H]1CN(C)S(C)(=O)=O do in these assays?
BioA inh: 0

Results for CCc1ccc(C(=O)Nc2ccc(OC)c(S(=O)(=O)N3CCOCC3)c2)cc1 ?
Mtb FBA inh: -3; Rv3671c inh: 1; GDH-TPI counter: -10; FadD28 FP inh: -2

Results for COc1ccc(Oc2ccccc2C=O)cc1 ?
Mtb FBA inh: -2; Rv3671c inh: 8; GDH-TPI counter: 9; FadD28 FP inh: 0

How did Cc1ccc(S(=O)(=O)Nc2ccc3c(c2)C(=O)N([C@H](C)CO)C[C@@H](C)[C@@H](CN(C)C(=O)CCCN(C)C)OCCCC[C@@H](C)O3)cc1 do in these assays?
BioA inh: 0

Results for Cn1cccc1/C=C1\SC(=S)N(NC(=O)c2ccccc2O)C1=O ?
Mtb FBA inh: -39; Rv3671c inh: 1; GDH-TPI counter: 33*; FadD28 FP inh: 2

Results for C[C@@H]1CCCCO[C@@H](CN(C)C(=O)Nc2ccc(F)cc2)[C@H](C)CN([C@@H](C)CO)C(=O)c2cc(NC(=O)Nc3ccc(F)cc3)ccc2O1 ?
BioA inh: -1

What do the screens show for `CCOP(=O)(OCC)c1nc(-c2ccc(Br)cc2)oc1N1CCCCC1`?
BioA inh: 8; Mtb FBA inh: 7; Rv3671c inh: 6; GDH-TPI counter: 4; FadD28 FP inh: -3

Results for OCC1OC(Oc2cccc3ccccc23)C(O)C(O)C1O (stereo unspecified) ?
Mtb FBA inh: 2; Rv3671c inh: -11; GDH-TPI counter: -4; FadD28 FP inh: -2

Results for Cc1noc(C)c1S(=O)(=O)Nc1ccc2c(c1)CC(=O)N([C@H](C)CO)C[C@H](C)[C@H](CN(C)Cc1ccc3c(c1)OCO3)O2 ?
BioA inh: -1

Results for N#C/C(=C\C=C\c1ccccc1)C(=O)NCc1ccco1 ?
Mtb FBA inh: -5; Rv3671c inh: -29; GDH-TPI counter: 63*; FadD28 FP inh: -4

Results for COCCNC(=O)c1c(N)n(CCC(C)C)c2nc3ccccc3nc12 ?
BioA inh: 0; Mtb FBA inh: 121*; Rv3671c inh: -124; GDH-TPI counter: 6; FadD28 FP inh: -9

What do the screens show for `CC(=O)N(C)C[C@H]1Oc2cc(C#Cc3ccccc3)ccc2S(=O)(=O)N([C@H](C)CO)C[C@@H]1C`?
BioA inh: -1

Results for CCN(CC)C(=O)c1sc2[nH]c(=S)n(-c3ccccc3)c(=O)c2c1C ?
BioA inh: -1; Mtb FBA inh: 1; Rv3671c inh: -7; GDH-TPI counter: 33*; FadD28 FP inh: 1

What do the screens show for `Cc1ccsc1/C=C(\C#N)C(=O)NCc1ccco1`?
BioA inh: -5; Mtb FBA inh: -4; Rv3671c inh: -5; GDH-TPI counter: 32*; FadD28 FP inh: -3

How did CCOC(=O)N/N=C/c1ccc(N(CC)CC)cc1O do in these assays?
Mtb FBA inh: 1; Rv3671c inh: 0; GDH-TPI counter: 41*; FadD28 FP inh: -2

What do the screens show for `CCOC(=O)NN1C(=O)c2ccccc2NC1c1ccc(N(C)C)cc1` (stereo unspecified)?
BioA inh: 2; Mtb FBA inh: 10; Rv3671c inh: 5; GDH-TPI counter: 17; FadD28 FP inh: -4
